Hits are enriched below; roughly 9.3% of the tested compounds scored in any of these assays.
ELG1 genotoxic – qHTS screen for small molecules that induce genotoxicity in human embryonic kidney (HEK293T) cells expressing luciferase-tagged ELG1; AID 504466, 2011; Potency, µM (series often up to 46 µM), for the others: at the top dose activity change, positive = activation, actives largely listed as activators; HEK293T ELG1-luciferase reporter, luminescence, 16 h; actives 1.3% (n = 330,000); note: % of control where 0% means no effect; nearly all actives have a fitted effect of over 60% in size
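Luminescence read-out: rising ELG1-luciferase signal, reflecting elevated ELG1 protein under genetic stress, flags genotoxic compounds. Cells were treated for 16 hr at 37 °C before ONE-Glo detection.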
SMN2 splice up – qHTS Assay for Enhancers of SMN2 Splice Variant Expression; Potency, µM (highest dose often 46.1 µM), inactives show at the top dose activity change, positive = activation, usual class: activators; actives 2.8% (n = 210,000); HEK293 SMN2-luciferase splicing reporter, luminescence, 30-36 h; AID 1458, 2008; note: % of control where 0% means no effect; nearly all actives have a fitted effect of over 55% in size
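HEK293 cells carry an SMN2 […]–luciferase reporter in which exon 7 inclusion puts luciferase in frame. Cells were plated 10-12 h before compound addition, then incubated 30-36 h at 37C. ONE-Glo luminescence was read; sodium butyrate at 4.5 mM final served as control.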
NPC1 prom act – qHTS Assay for NPC1 Promoter Activators. Huh7 NPC1 promoter luciferase reporter, 24 h. Potency, µM (series often up to 9.22 µM), for the others: at the top dose activation, most hits filed as activators. actives 2.4% (n = 320,000). AID 485313, 2010; note: % of control where 0% means no effect; nearly all actives have a fitted effect of over 60% in size
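Compounds in DMSO were transferred onto Huh7 NPC1-luciferase reporter cells pre-incubated 2 h; after 24 h at 37 °C, Amplite reagent was dispensed and luminescence recorded 10 min later.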
ELG1 repair inh – qHTS screen for small molecules that inhibit ELG1-dependent DNA repair in human embryonic kidney (HEK293T) cells expressing luciferase-tagged ELG1; HEK293T ELG1-luciferase reporter, luminescence, 16 h; DNA damage induced by 5-fluorouridine; Potency, µM (series often up to 46.1 µM), inactives show at the top dose activity change, negative = inhibition, usual class: inhibitors; actives 2.3% (n = 330,000); note: % is set by controls: 0 for no effect and ±100 for the full control effect; nearly all actives have a fitted effect of over 55% in size
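Luminescence from the luciferase reporter, measured 30 min after ONE-Glo reagent at room temperature, was the read-out. Beforehand, 2,000 cells per well were exposed for 16 hr at 37 °C to 5-fluorouridine together with compound or vehicle.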
Rab9 promoter act – qHTS Assay for Rab9 Promoter Activators | Huh7 Rab9 promoter-luciferase reporter, luminescence, 24 h | Potency, µM (doses to about 9.22 µM), inactives show top-dose activation, negative = inhibition, usual class: activators | actives 2.8% (n = 320,000); note: % of control where 0% means no effect; nearly all actives have a fitted effect of over 60% in size
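Luciferase signal after 10 min detection reagent at ambient indicates Rab9 promoter upregulation; stably transfected Huh7 cells were treated 24 h with compound in DMSO at 37 °C, 5% CO2.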
FLuc counter – qHTS profiling assay for firefly luciferase inhibitor/activator using purifed enzyme and Km concentrations of substrates (counterscreen for miR-21 project); Luciferin 4-monooxygenase (Photinus pyralis), P08659; purified FLuc, Km substrates, luminescence inhibition; Potency, µM (series often up to 57.5 µM), without a hit: top-dose activity change, negative = inhibition, usual class: inhibitors; actives 6.9% (n = 360,000);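 note: plate controls were vehicle for no effect and reference inhibitor for full effect; nearly all actives have a fitted effect of over 55% in size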
Target sequence (P08659 whole entry, looked up): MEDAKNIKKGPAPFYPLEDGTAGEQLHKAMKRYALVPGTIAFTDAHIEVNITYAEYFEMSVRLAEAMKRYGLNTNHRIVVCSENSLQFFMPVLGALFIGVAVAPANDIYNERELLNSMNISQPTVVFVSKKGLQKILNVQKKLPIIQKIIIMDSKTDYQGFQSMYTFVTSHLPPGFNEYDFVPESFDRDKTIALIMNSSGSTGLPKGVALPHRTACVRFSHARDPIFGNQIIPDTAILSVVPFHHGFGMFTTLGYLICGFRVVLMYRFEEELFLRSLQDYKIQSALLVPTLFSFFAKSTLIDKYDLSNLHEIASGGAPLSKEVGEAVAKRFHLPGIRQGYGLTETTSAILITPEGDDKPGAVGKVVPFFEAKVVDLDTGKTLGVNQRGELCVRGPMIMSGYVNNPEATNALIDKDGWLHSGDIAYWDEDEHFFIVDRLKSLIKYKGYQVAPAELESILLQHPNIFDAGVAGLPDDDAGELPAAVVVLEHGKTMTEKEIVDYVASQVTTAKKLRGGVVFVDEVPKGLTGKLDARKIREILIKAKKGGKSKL
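Purified P. pyralis luciferase, 10 nM final, with Km-level 10 uM D-luciferin and 10 uM ATP in 50 mM Tris acetate pH 7.5, 10 mM Mg acetate, 0.01% Tween-20, 0.05% BSA; 6-point qHTS titration about 60 µM downward; luminescence read.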
* marks the source's active call; other numbers are inactive results. Calls come from the whole dose curve; as a rule, active = well fitted curve in the direction sought with a large enough effect; inconclusive = small, poorly fitted or top-dose-only effect, or another doubt; inactive = no such curve, though single readings can be large; an effect the other way counts as inactive or inconclusive. Potency is the fitted concentration of half-maximal effect.

Cc1ccc(-n2nnc3c(=O)n(CC(=O)N4CCCC4)cnc32)cc1 was read as ELG1 genotoxic -1%, SMN2 splice up 6%, NPC1 prom act 2%, ELG1 repair inh 0%, Rab9 promoter act 0% and FLuc counter -3%.
`Cc1ccc2nc(NC(=O)c3ccc4ncsc4c3)sc2c1` gave ELG1 genotoxic 2.9µM*, SMN2 splice up 7.1µM*, NPC1 prom act 1.6µM*, ELG1 repair inh inconclusive, Rab9 promoter act 1.3µM* and FLuc counter 0.95µM*.
Screening Cc1ccc(-c2cc(C(=O)Nc3cc(C(=O)O)ccc3C)c3ccccc3n2)cc1 returned ELG1 genotoxic 3%, NPC1 prom act -1%, ELG1 repair inh inconclusive, Rab9 promoter act -1% and FLuc counter 11µM*.
For CCOc1ccc(NC(=O)CSc2ncc(-c3ccc(F)cc3)n2Cc2ccco2)cc1 the results were ELG1 genotoxic -8%, NPC1 prom act -1%, ELG1 repair inh 16µM*, Rab9 promoter act -12% and FLuc counter -1%.
For Cc1ccc(Nc2c3c(nc4ncnn24)CCC3)cc1 the results were ELG1 genotoxic 10%, SMN2 splice up -17%, NPC1 prom act -2%, ELG1 repair inh 13%, Rab9 promoter act 2% and FLuc counter -1%.
Screening COc1ccc(-c2ccc(-c3noc(-c4ccccc4C)n3)c(OC)n2)cc1 returned ELG1 genotoxic -1%, SMN2 splice up -6%, NPC1 prom act 0%, ELG1 repair inh 7%, Rab9 promoter act 1% and FLuc counter inconclusive.
`O=C(c1cc(-c2ccc3c(c2)OCO3)on1)N1CCCCC1` gave ELG1 genotoxic 0.12µM*, NPC1 prom act 0.32µM*, ELG1 repair inh inconclusive, Rab9 promoter act 0.5µM* and FLuc counter 0.85µM*.
CNC(=O)c1cc2c(=O)n3cc(C)ccc3nc2n(C(C)C)c1=N was read as ELG1 genotoxic 1%, SMN2 splice up -3%, NPC1 prom act 1%, ELG1 repair inh -1%, Rab9 promoter act -4% and FLuc counter 4%.
For CCOC(=O)c1c(C)[nH]c(C(=O)Nc2ccc(NC(C)=O)cc2)c1C the results were ELG1 genotoxic 0%, SMN2 splice up 3%, NPC1 prom act 0%, ELG1 repair inh -3%, Rab9 promoter act 0% and FLuc counter -19%.
For O=C(CN(C(=O)CNC(=O)c1ccco1)c1ccc(F)cc1)NC1CCCC1 the results were ELG1 genotoxic 1%, NPC1 prom act 2%, ELG1 repair inh 14%, Rab9 promoter act -6% and FLuc counter 1%.
`CCOC(=O)C1=CC(OC(CC)CC)C(NC(C)=O)C(N)C1` (centres undefined) gave SMN2 splice up 4%.
Screening O=C(Nc1ccccc1C(=O)O)c1ccc2ccccc2n1 returned ELG1 genotoxic inconclusive, SMN2 splice up inconclusive, NPC1 prom act inconclusive, ELG1 repair inh inconclusive, Rab9 promoter act inconclusive and FLuc counter 6µM*.
`CC(=O)Nc1ccc(NC(=O)CCCc2c[nH]c3ccccc23)cc1` gave ELG1 genotoxic 0%, SMN2 splice up -20%, NPC1 prom act 2%, ELG1 repair inh 5%, Rab9 promoter act -4% and FLuc counter -2%.
Screening Cc1ccc(-c2cc(C(=O)NCc3cnn(C)c3C)c3ccccc3n2)cc1C returned SMN2 splice up inconclusive and FLuc counter 2.1µM*.
`CC(C)Oc1ccc(CNC(=O)C2CCN(C(=O)c3sccc3-n3cccc3)CC2)cc1` gave SMN2 splice up -25% and FLuc counter 1%.
Screening COCc1cc(C)nc2sc(C(=O)Nc3ccccc3Br)c(N)c12 returned ELG1 genotoxic 7%, NPC1 prom act 15%, ELG1 repair inh 17%, Rab9 promoter act 21% and FLuc counter 8.5µM*.
Screening COc1ccc(/C=N/NS(C)(=O)=O)c(OC)c1 returned ELG1 genotoxic -3%, SMN2 splice up -5%, NPC1 prom act -8%, ELG1 repair inh 1%, Rab9 promoter act -3% and FLuc counter 5%.
`CCCC(=O)Nc1cccn(Cc2ccccc2Br)c1=O` gave ELG1 genotoxic -1%, SMN2 splice up -12%, NPC1 prom act -2%, ELG1 repair inh 0%, Rab9 promoter act 2% and FLuc counter 2%.
Screening O=C(NCCN1CCc2ccccc2C1)C1CCN(S(=O)(=O)N2CCCCC2)CC1 returned ELG1 genotoxic 1%, SMN2 splice up -6%, NPC1 prom act 11%, ELG1 repair inh 6%, Rab9 promoter act 5% and FLuc counter 1%.
`CCCOc1cccc(C(=O)Nc2cccc3ncccc23)c1` gave ELG1 genotoxic 0%, NPC1 prom act 4%, ELG1 repair inh -22%, Rab9 promoter act 7% and FLuc counter -12%.
`O=C(Cc1n[nH]c(=O)c2ccccc12)OCC(=O)c1ccc(F)cc1` gave ELG1 genotoxic 0%, NPC1 prom act -2%, ELG1 repair inh -4%, Rab9 promoter act 1% and FLuc counter 4%.
`CCc1nc2cc(Cl)c(Cl)cc2nc1CC` gave ELG1 genotoxic -1%, NPC1 prom act -2%, ELG1 repair inh 4%, Rab9 promoter act -1% and FLuc counter -2%.
CC(C)Cn1c([N+](=O)[O-])nc2c1c(=O)[nH]c(=O)n2C was read as ELG1 genotoxic -20%, NPC1 prom act -1%, ELG1 repair inh 23µM*, Rab9 promoter act -1% and FLuc counter 8%.
For O=C(Nc1ccc(OC(F)(F)F)cc1)c1ccc2ccccc2n1 the results were ELG1 genotoxic 1%, SMN2 splice up -43%, NPC1 prom act 1%, ELG1 repair inh -14%, Rab9 promoter act 6% and FLuc counter inconclusive.

Assay outcomes: PubChem BioAssay, National Center for Advancing Translational Sciences (NCATS)
